Source: PubChem BioAssay (Tox21)
Values joined by “and” are separate entries in the source; they are usually repeats but may differ in a detail not shown here. Identical values can stand only once. Inconclusive results are not listed. Active and inactive are the calls of the source. Calls follow the shape of the dose curve; as a rule, active = well fitted curve in the direction sought with a large enough effect in the repeat runs; inconclusive = weak or mixed curves; inactive = no such curve, though single readings can be large; an effect the other way counts as inactive or inconclusive.

Experiments:
[1] = qHTS RealTime-Glo MT Cell Viability Assay in HEK293 cells - 0 hour (AID 1224880); also: top concentration of the series differs between compounds; nearly all actives have a fitted effect of over 45% in size
Method in brief: (§1)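 600 cells/well were plated with the nonlytic NanoLuc/prosubstrate reagent, pre-incubated 5 h, then given 23 nL of compound in DMSO. Incubation at 37 C for 40 h, with luminescence from viable-cell-reduced substrate read repeatedly from 0 h.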

[2] = A CellTox Green Cytotoxicity Assay to monitor cytotoxicity in HEK293 cells - 32 hour (AID 1224881); also: nearly all actives have a fitted effect of over 40% in size
Method in brief: (§2)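 HEK293 cells, 600/well, were preincubated 5 hours and then exposed to compounds at 37 C for up to 40 hours. A cell-impermeant cyanine dye staining dead-cell DNA was read by fluorescence at 0, 8, 16, 24, 32 and 40 h time points.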

[3] = A CellTox Green Cytotoxicity Assay to monitor cytotoxicity in HepG2 cells - 32 hour (AID 1224883); also: nearly all actives have a fitted effect of over 50% in size; also: potency is read from the fitted curve at half-maximal effect
Method in brief: (§3)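 HepG2 cells, 600/well, preincubated 5 h with CellTox Green dye, then exposed to Tox21 compounds in DMSO at 37 C for up to 40 h. Dead-cell DNA fluorescence read at the indicated time point.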

[4] = A CellTox Green Cytotoxicity Assay to monitor cytotoxicity in HEK293 cells - 8 hour (AID 1224884); also: nearly all actives have a fitted effect of over 35% in size
Method in brief: as §2

[5] = qHTS RealTime-Glo MT Cell Viability Assay in HepG2 cells - 16 hour (AID 1224885); also: nearly all actives have a fitted effect of over 50% in size
Method in brief: (§4)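 Tox21 10K library screened in qHTS format on HepG2 cells carrying RealTime-Glo reagents. Compounds were added after a 5 h preincubation, and the luminescent signal from continuous culture was measured repeatedly during 40 h treatment.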

[6] = qHTS RealTime-Glo MT Cell Viability Assay in HEK293 cells - 24 hour (AID 1224886); also: nearly all actives have a fitted effect of over 50% in size; also: potency is read from the fitted curve at half-maximal effect; as to activity change, negative = cytotoxicity: top concentration of the series differs between compounds
Method in brief: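 Luminescence generated by NanoLuc from substrate produced by living HEK293 cells served as the viability signal. Each value reflects the reading at its stated time point during continuous 40 h compound exposure at 37 C.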

[7] = qHTS RealTime-Glo MT Cell Viability Assay in HEK293 cells - 8 hour (AID 1224887); also: nearly all actives have a fitted effect of over 50% in size; also: potency is read from the fitted curve at half-maximal effect; as to activity change, negative = cytotoxicity: top concentration of the series differs between compounds
Method in brief: as §1

[8] = A CellTox Green Cytotoxicity Assay to monitor cytotoxicity in HEK293 cells - 16 hour (AID 1224888); also: nearly all actives have a fitted effect of over 35% in size
Method in brief: as §2

[9] = qHTS RealTime-Glo MT Cell Viability Assay in HepG2 cells - 0 hour (AID 1224889); also: nearly all actives have a fitted effect of over 50% in size
Method in brief: as §4

[10] = A CellTox Green Cytotoxicity Assay to monitor cytotoxicity in HepG2 cells - 0 hour (AID 1224882); also: nearly all actives have a fitted effect of over 35% in size
Method in brief: as §3
% is scaled to controls: 0 for no effect and ±100 for the full control effect.

COC(=O)c1ccc(C)cc1C1=NC(C)(C(C)C)C(=O)N1 (configuration not stated)
inactive: Potency [1] | Potency [2] | Potency [3] | Potency [4] | Potency [5] | Potency [6] | Potency [7] | Potency [8] | Potency [9]

CC(=O)CC(C)C
inactive: Potency [1] | Potency [2] | Potency [10] | Potency [3] | Potency [7] | Potency [8] | Potency [9]

NS(=O)(=O)c1ccc(C(=O)O)cc1
inactive: Potency [1] | Potency [2] | Potency [3] | Potency [4] | Potency [5] | Potency [6] | Potency [7] | Potency [8] | Potency [9]

Nc1cc(=O)[nH]c(N)n1
inactive: Potency [1] | Potency [2] | Potency [10] | Potency [3] | Potency [6] | Potency [7] | Potency [9]

O=C(O)CN(CCOCCOCCN(CC(=O)O)CC(=O)O)CC(=O)O
inactive: activity change, negative = cytotoxicity [1] 4.27% [at 0.29 µM] | cytotoxicity increase [2] 6.54% [at 0.29 µM] | cytotoxicity [10] -19.1% [at 0.29 µM] | cytotoxicity increase [3] -22.8% [at 0.29 µM] | activity change, negative = cytotoxic [5] 0.683% [at 0.29 µM] | activity change, negative = cytotoxicity [6] -2.79% [at 0.29 µM] | activity change, negative = cytotoxicity [7] 1.96% [at 0.29 µM] | activity change, negative = cytotoxicity [9] -0.153% [at 0.29 µM]

CCN(Cc1ccncc1)C(=O)C(CO)c1ccccc1 (configuration not stated)
inactive: Potency [1] | Potency [2] | Potency [3] | Potency [4] | Potency [5] | Potency [6] | Potency [7] | Potency [8] | Potency [9]

C1CN(CCOCCN2CCOCC2)CCO1
inactive: Potency [1] | Potency [2] | Potency [3] | Potency [4] | Potency [5] | Potency [6] | Potency [7] | Potency [8] | Potency [9]

CN1CCCC1
inactive: Potency [1] | Potency [2] | Potency [10] | Potency [3] | Potency [5] | Potency [6] | Potency [8] | Potency [9]

CCCCCCCCCCCC
inactive: Potency [1] | Potency [2] | Potency [10] | Potency [3] | Potency [6] | Potency [7] | Potency [8] | Potency [9]

COCCc1ccc(OCC(O)CNC(C)C)cc1 (configuration not stated)
inactive: Potency [1] | Potency [2] | Potency [3] | Potency [4] | Potency [5] | Potency [6] | Potency [7] | Potency [8] | Potency [9]

CN1CCC(=C2c3ccccc3CC(=O)c3sccc32)CC1
inactive: Potency [1] | Potency [2] | Potency [10] | Potency [3] | Potency [7] | Potency [8] | Potency [9]

O=[N+]([O-])c1ccc(F)cc1F
inactive: Potency [1] | Potency [2] | Potency [10] | Potency [3] | Potency [6] | Potency [7] | Potency [8] | Potency [9]

CCCCCCCCCCCCCC=O
inactive: activity change, negative = cytotoxicity [1] 8.28% [at 6.97 µM] | cytotoxicity increase [2] -0.0239% [at 6.97 µM] | cytotoxicity increase [3] 1.86% [at 6.97 µM] | cytotoxicity increase [4] -1.61% [at 6.97 µM] | activity change, negative = cytotoxic [5] 0.224% [at 6.97 µM] | activity change, negative = cytotoxicity [6] 6.14% [at 6.97 µM] | activity change, negative = cytotoxicity [7] 2.94% [at 6.97 µM] | activity change [8] -6.87% [at 6.97 µM, hits give high values] | activity change, negative = cytotoxicity [9] 15.5% [at 6.97 µM]

CCOC(=O)CC(C)=O
inactive: Potency [1] | Potency [2] | Potency [10] | Potency [3] | Potency [6] | Potency [7] | Potency [8] | Potency [9]

CCCc1cc(C(N)=S)ccn1
inactive: Potency [1] | Potency [2] | Potency [3] | Potency [4] | Potency [5] | Potency [6] | Potency [7] | Potency [8] | Potency [9]

CN1CCN(c2cc3c(cc2F)c(=O)c(C(=O)O)cn3-c2ccc(F)cc2)CC1
inactive: Potency [1] | Potency [2] | Potency [3] | Potency [4] | Potency [5] | Potency [6] | Potency [7] | Potency [8] | Potency [9]

Oc1ccc(C2CNCCc3c2cc(O)c(O)c3Cl)cc1 (configuration not stated)
inactive: Potency [1] | Potency [2] | Potency [10] | Potency [3] | Potency [5] | Potency [7] | Potency [8] | Potency [9]

Nc1c[n+](N2CCOCC2)no1
inactive: Potency [1] | Potency [2] | Potency [10] | Potency [3] | Potency [7] | Potency [8] | Potency [9]

CC(C)(C)c1ccc(O)c(O)c1
inactive: Potency [1] | Potency [10] | Potency [3] | Potency [4] | Potency [8] | Potency [9]
active: Potency [6] 22.6 µM and 13.8 µM | Potency [7] 40.2 µM and 45.3 µM

C[C@H]1C[C@@H](O)CC(C)(C)C1
inactive: Potency [1] | Potency [10] | Potency [3] | Potency [5] | Potency [7] | Potency [9]

NS(=O)(=O)c1ccccc1Cl
inactive: Potency [1] | Potency [2] | Potency [3] | Potency [6] | Potency [7] | Potency [8] | Potency [9]

COC(=O)C1=C(C)NC(C)=C(C(=O)OC)C1c1ccccc1[N+](=O)[O-]
inactive: Potency [2] | Potency [10] | Potency [3] | Potency [4] | Potency [6] | Potency [7]

CO[C@]12C[C@@H](COC(=O)c3cncc(Br)c3)CN(C)[C@@H]1Cc1cn(C)c3cccc2c13
active: Potency [3] 23.9 µM | Potency [7] 21.3 µM
inactive: Potency [1] | Potency [2] | Potency [4] | Potency [6]

Nc1nc2c(ncn2COC(CO)CO)c(=O)[nH]1
inactive: Potency [2] | Potency [10] | Potency [3] | Potency [4] | Potency [8]

OC1CCCCC1c1ccccc1 (configuration not stated)
inactive: Potency [1] | Potency [10] | Potency [3] | Potency [4] | Potency [6] | Potency [7] | Potency [8] | Potency [9]

CCC(C)S (configuration not stated)
inactive: activity change, negative = cytotoxicity [1] 2.99% [at 2.72 µM] | cytotoxicity increase [2] 1.61% [at 2.72 µM] | cytotoxicity increase [3] 1.17% [at 2.72 µM] | activity change, negative = cytotoxic [5] -0.5% [at 2.72 µM] | activity change, negative = cytotoxicity [6] 1.35% [at 2.72 µM] | activity change, negative = cytotoxicity [7] 2.1% [at 2.72 µM] | activity change [8] 1.7% [at 2.72 µM, hits give high values] | activity change, negative = cytotoxicity [9] 5.41% [at 2.72 µM]
